Assay results from PubChem BioAssay AID2806 (Sanford-Burnham Center for Chemical Genomics, 2010).
Hit rate of the full screen: of about 330,000 compounds, about 660 (0.2%) were called active. For the sample, actives were picked, then their nearest neighbours and some compounds at random. A number with no mark means an inactive call.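 The calls were made as follows: active = inhibition of at least 40% at 10 µM in the primary screen; inactive = the rest.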

Each molecule was assayed on intestinal alkaline phosphatase [Mus musculus] (assay: inhibitors of mouse IAP, primary screen, biochemical, luminescence, uHTS (AID 2806;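 also: plate controls were DMSO with enzyme for no effect and no enzyme wells for full effect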)). Conditions: purified mouse IAP, CDP-Star luminescence, 30 min; at 10 µM; hits give high values.
`CCCCn1c(N)c(N(CCOC)C(=O)c2oc3ccc(OC)cc3c2C)c(=O)[nH]c1=O` was tested, and the inhibition was -5.8%.
Molecule `CCCCCCCCCOC1OC(CO)C(O)C(O)C1NC(C)=O` (stereo not drawn) has an inhibition of 3.6%.
With `COC(C[C@@H]1O[C@@H]1C(=O)[C@@H](C)OCc1ccccc1)OC` the inhibition was 2.7%.
`O=C(CCC(=O)OCc1cccc(C(=O)Oc2ccccc2)c1)Nc1cccc2ccccc12` showed an inhibition of 3.6%.
Work on `COc1ccc(N(Cc2ccc(N(C)C)cc2)C(=O)c2ccc(S(C)(=O)=O)cc2)cc1` yielded an inhibition of 3.6%.
Molecule `CC(=O)Nc1c2c(nn1-c1cccc(C)c1)CSC2` has an inhibition of 9.8%.
`CCCC(=O)Nc1ccc(C(=O)NCCCn2ccnc2)cc1` gave an inhibition of -4.6%.
For `OCC[C@H]1C[C@@H](O)[C@H](O)[C@@]2(OCCc3ccccc32)O1`, the inhibition was 8.9%.
Molecule `CC(C)Oc1ccc(CN2CCC(n3nccc3NC(=O)c3cccnc3)CC2)cc1` has an inhibition of -5.5%.
With `O=C(/C=C/Nc1ccc(S(=O)(=O)Nc2cnc3ccccc3n2)cc1)c1cccnc1` the inhibition was 10%.
`Cc1cc(NC(=O)/C=C/C(=O)N(CC(=O)NC2CCCC2)c2ccc(F)cc2)no1` showed an inhibition of 5.2%.
`COC(=O)c1ccc(S(=O)(=O)c2ccc(C(=O)OC)s2)s1` showed an inhibition of 7.9%.
Work on `O=C(CNS(=O)(=O)c1ccccc1)N1CCN(C(=O)c2ccco2)CC1` yielded an inhibition of 2.1%.
For `Cc1ccc(C)c(NC(=O)CSc2nc3c(oc4ccccc43)c(=O)n2-c2ccccc2)c1`, the inhibition was 2.2%.
For `COc1ccccc1CCNC(=O)c1c(C)nn(CC(C)C)c1Cl`, the inhibition was 6.5%.
`Cc1ccc(N2C(=O)c3ccccc3C2(O)c2ncc[nH]2)cc1` (stereo not drawn) showed an inhibition of -9%.
In the case of `O=C(N1CCCCC1)N1CCN(C(=O)N2CCCCC2)CC1`, the inhibition is reported as -1.7%.
`CCCCNc1ccc(C(=O)Nc2cccc(C)n2)cc1[N+](=O)[O-]` showed an inhibition of 15.5%.
`c1ccc(CSc2nnc(-c3ccco3)c(-c3ccco3)n2)cc1` was tested, and the inhibition was 49% (active).
Work on `CSCCC(NC(=O)c1cc([N+](=O)[O-])cc([N+](=O)[O-])c1)c1nc2ccccc2[nH]1` (stereo not drawn) yielded an inhibition of -2%.
For `C=CCN1CC(C)/C(=N\O)CC1C` (stereo not drawn), the inhibition was 0.1%.
`COc1ccc(NC(=O)CSc2nnc(C3CC3)n2C)cc1S(=O)(=O)N1CCCCC1` was tested, and the inhibition was -4.3%.
In the case of `Cc1ccccc1CN1CCC(C(=O)Nc2ccc(Oc3cccnc3)cc2)CC1`, the inhibition is reported as -39.6%.
`Cc1cccc(-c2nc(CS(=O)CC(=O)NC(C)CCc3ccccc3)c(C)o2)c1` (stereo not drawn) gave an inhibition of -5%.
Molecule `CN(C)c1ccc(N/C=C/C(=O)C(F)(F)F)cc1` has an inhibition of 7.4%.
In the case of `Brc1cnc2ccccc2c1N1CCCCC1`, the inhibition is reported as -0.5%.
`CCN(c1ccccc1)S(=O)(=O)c1ccc(N)cc1` showed an inhibition of -11.2%.
Molecule `CN(c1ccccc1)S(=O)(=O)c1ccc2[nH]c(=O)[nH]c2c1` has an inhibition of 6.6%.
`COc1cc(/C=N/NC(=O)CCc2n[nH]c(=O)[nH]c2=O)ccc1O` gave an inhibition of -0.9%.
With `O=C(CCSCCc1ccccn1)Nc1nccs1` the inhibition was -7%.
Work on `CN1CCCc2cc(C#N)c(=O)[nH]c21` yielded an inhibition of 5.2%.
For `CCc1ccc(CN(C)Cc2nc(Cc3ccccc3)no2)nc1`, the inhibition was -1.4%.
For `Cc1ccc(S(=O)(=O)N2CCN(CC(=O)N/N=C/c3cc([N+](=O)[O-])ccc3Cl)CC2)cc1`, the inhibition was 14.9%.
`COc1cc(C2CC(=O)Oc3cc(OC)c(OC)c(OC)c32)cc(OC)c1OC` (stereo not drawn) was tested, and the inhibition was -2.2%.
For `CCC(=O)Nc1c(S(=O)(=O)c2ccccc2)c2nc3ccccc3nc2n1Cc1ccccc1`, the inhibition was 2.7%.
For `CCCC(=O)Nc1ccc(C(=O)N/N=C/c2ccc[nH]2)cc1`, the inhibition was 40.9% (active).
Work on `Nc1ccccc1Sc1cc(Cl)nnc1Cl` yielded an inhibition of 2.3%.
`COc1ccc(CNC(=O)C2CC(c3ccc(C(F)(F)F)cc3)=NO2)cc1` (stereo not drawn) was tested, and the inhibition was 41.4% (active).
Work on `NC(=O)c1ccsc1NC(=O)c1ccco1` yielded an inhibition of 0.1%.
With `Oc1cc(O)c2c(c1)OC(c1ccc(O)c(O)c1)C(O)C2` (stereo not drawn) the inhibition was 75.1% (active).
`O=C1N[C@@H](Cc2ccccc2)C(=O)N2[C@H]1C[C@]1(Br)c3ccccc3N(S(=O)(=O)c3ccccc3)[C@H]21` gave an inhibition of 5.7%.
In the case of `CCN(CC)C(=O)CS(=O)CC(=O)Nc1cc(OCCOC)c(Cl)cc1Cl` (stereo not drawn), the inhibition is reported as -1.1%.
In the case of `O=C(CCCN1C(=O)/C(=C\c2ccco2)SC1=S)Nc1cccc2ccccc12`, the inhibition is reported as 47.9% (active).
`COc1cccc(C(=O)OCc2cc(=O)oc3c(C)c(C)ccc23)c1OC` showed an inhibition of 8.2%.
`COc1ccc(/C=C2/SC(=O)N(CCCCCC(=O)Nc3ccccc3C(=O)O)C2=S)cc1` was tested, and the inhibition was 12.6%.
In the case of `O=C1N[C@H](Cc2ccccc2)C(=O)N[C@H]1Cc1cn(S(=O)(=O)c2ccccc2)c2ccccc12`, the inhibition is reported as -8%.
Molecule `C=CCn1c(SCc2nnc(-c3ccccc3)o2)nnc1C(O)c1ccccc1` (stereo not drawn) has an inhibition of -0.4%.
`COc1cc(CN2CCNC(=O)C2CC(=O)NCCc2ncccc2C)cc(OC)c1` (stereo not drawn) gave an inhibition of 5.5%.
`O=C1CCCN1C(=O)COc1ccc([N+](=O)[O-])cc1` showed an inhibition of 2.6%.
`O=C1/C(=C\c2ccccc2Cl)SC(=S)N1CCC(=O)N1CCCc2ccccc21` was tested, and the inhibition was 23.1%.
Molecule `Cc1ccc(S(=O)(=O)NCCSC(C)(C)C)cc1` has an inhibition of -3.9%.
`CC(=O)Nc1ccc(NC(=O)C(NS(=O)(=O)c2ccc3c(c2)OCCO3)C(C)C)cc1` (stereo not drawn) was tested, and the inhibition was 3.4%.
In the case of `Cc1cccc(N)c1SC1CCCCC1O` (stereo not drawn), the inhibition is reported as 2.7%.
`NS(=O)(=O)c1ccc(-c2ccc(/C=C3\SC(=O)NC3=O)o2)cc1` was tested, and the inhibition was 55.1% (active).
Molecule `Nc1ccc(-n2nncc2-c2ccco2)cc1` has an inhibition of -3.6%.
For `COC(=O)CN(c1nc(C)c(Cl)c(OC)n1)S(=O)(=O)c1ccc(C)cc1`, the inhibition was 0.2%.
For `O=C(COc1ccccc1[N+](=O)[O-])N/N=C/c1ccc[nH]1`, the inhibition was 9.7%.
For `O=C(Nc1ncc2c(n1)CC(c1ccco1)CC2=O)c1ccc(Cl)cc1` (stereo not drawn), the inhibition was 0.8%.
Work on `CNS(=O)(=O)c1ccc(C(=O)NCC(=O)NCCc2ccc3c(c2)OCCO3)cc1` yielded an inhibition of -6.6%.
With `Cc1ccccc1C(OCCN(C)C)C1CCCCC1` (stereo not drawn) the inhibition was -6%.
`O=c1[nH]c(=S)[nH]c2[nH]c(=S)[nH]c12` was tested, and the inhibition was 73.3% (active).
`Cc1ccc(CNC(=O)C2CCCN2S(=O)(=O)c2ccc3c(c2)C(C)(C)C(=O)N3C)cc1` (stereo not drawn) gave an inhibition of -1%.
Work on `C[C@H](NC(=O)[C@@H]1Cc2ccccc2CN1C(=O)OC(C)(C)C)C(=O)NC1CCCC1` yielded an inhibition of -2.7%.
Work on `Cc1nn(C)c(C(=O)NNC(=S)NC2CCCCC2)c1Cl` yielded an inhibition of 16.2%.
For `CC[C@]1(O)C[C@@H]2CN(CCc3c([nH]c4ccccc34)[C@@](C(=O)OC)(c3cc4c(cc3OC)N(C)[C@H]3[C@@](O)(C(=O)OC)[C@H](OC(C)=O)[C@]5(CC)C=CCN6CC[C@]43[C@@H]65)C2)C1`, the inhibition was -16.7%.
`CC(C)OC(=O)c1cc(NC(=O)C2C3CCC(O3)C2C(=O)O)cc(C(=O)OC(C)C)c1` (stereo not drawn) gave an inhibition of 7.3%.
Work on `CCc1nc2nc(C)c(NS(=O)(=O)c3ccc4c(c3)CCCC4)c(=O)n2[nH]1` yielded an inhibition of 8.4%.
In the case of `O=C(COC(=O)Cn1[nH]c(=O)c2ccccc2c1=O)Nc1c(Cl)cccc1C(F)(F)F`, the inhibition is reported as 4.1%.
Molecule `CC1CCCCN1S(=O)(=O)CCNC(=O)c1ccccc1` (stereo not drawn) has an inhibition of 8.6%.
Molecule `CCN(c1ccccc1)S(=O)(=O)c1cc2c(cc1C)n(C)c(=O)c(=O)n2C` has an inhibition of -8%.
With `COc1cc(/C=C/C(=O)O)cc(S(=O)(=O)Nc2ccccc2C(=O)NCCc2ccccc2)c1OC` the inhibition was -5.2%.
`CCOC(=O)c1c(C)[nH]c(C)c1C(=O)CSc1nc(N)cc(N)n1` showed an inhibition of 2%.
Molecule `CCOc1ccc2nc(Cl)c(C3CC(c4ccccc4)=NN3C(=O)c3cccs3)cc2c1` (stereo not drawn) has an inhibition of 13.7%.
Molecule `S=C(NCc1ccco1)NCc1ccccc1Cl` has an inhibition of -1%.
`COc1ccccc1CNC(=O)CSc1nc(=O)n(Cc2ccncc2)c2c1CCC2` was tested, and the inhibition was -1.4%.
Work on `CC(=O)Nc1ccc(S(=O)(=O)Nc2cc(C)cn(Cc3ccc(C)cc3)c2=O)cc1` yielded an inhibition of 4.9%.
In the case of `CCOc1ccc(NC(=O)COC(=O)C2CCC(=O)N2)c([N+](=O)[O-])c1` (stereo not drawn), the inhibition is reported as 1%.
In the case of `CN1C(=O)/C(=C/c2ccco2)SC1=Nc1cccc(C(=O)O)c1`, the inhibition is reported as 9.6%.
`O=C(COC(=O)c1cnccn1)Nc1ccc(Cl)cc1C(F)(F)F` gave an inhibition of 4.7%.
In the case of `Clc1ccc(CSc2nnc3c(n2)[nH]c2ccccc23)cc1`, the inhibition is reported as 12.9%.
`COc1cccc2[nH]c(C(=O)NCCc3ccccc3)cc12` was tested, and the inhibition was -19.5%.
With `Cc1cc(C)c(S(=O)(=O)NCCCN2CCOCC2)cc1Br` the inhibition was 6.6%.
`CC(=O)Nc1ccc(NS(=O)(=O)c2ccc3c(c2)NC(=O)CC(=O)N3)cc1` was tested, and the inhibition was 1.9%.
For `Nc1ccc2nc3c(=O)[nH]c(=S)[nH]c3nc2c1`, the inhibition was 70.9% (active).
`CC1=C(C)C(=O)OC(C(C)C2CCC3C4CC=C5CC(OC6OC(COC7OC(CO)C(O)C(O)C7O)C(O)C(O)C6O)CC(O)C5(C)C4CCC23C)C1` (stereo not drawn) gave an inhibition of 9.3%.
`CC(=O)c1c(C)[nH]c(C(=O)NCc2ccc(C)cc2)c1C` showed an inhibition of -23.4%.
In the case of `CCOc1ccc(N2C(=O)CN(c3cccc4ccccc34)C2=S)cc1`, the inhibition is reported as -14.2%.
Molecule `Cc1ccc(-c2nn(-c3ccccc3)cc2/C=C2\SC(=S)N(CCCCCC(=O)O)C2=O)o1` has an inhibition of 14.7%.
`O=C(Nc1nnc(CCOCCOCCc2nnc(NC(=O)c3ccco3)s2)s1)c1ccco1` showed an inhibition of 0.5%.
`COc1ccc(OC)c(Nc2nc(-c3ccc(O)c(O)c3)cs2)c1` was tested, and the inhibition was 68.7% (active).
`Cc1ccccc1OCC(=O)N(Cc1cccc(F)c1)C1CCS(=O)(=O)C1` (stereo not drawn) showed an inhibition of -3.3%.
With `O=C(CNS(=O)(=O)c1ccc2c(c1)OCCCO2)N1CCN(c2ccc(F)cc2)CC1` the inhibition was -6.2%.
For `O=C(CS(=O)(=O)c1ccccc1)Nc1ccc(S(=O)(=O)Nc2ccccn2)cc1`, the inhibition was 6.7%.
